Laboratory results: PubChem BioAssay
Unmarked numbers belong to inactive results. Active and inactive are the calls of the source.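 How the source made its calls: active means compound that reduces growth-factor-driven endothelial tube area in a mixed cell culture, no cutoff stated; inactive means the rest.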 Non-standard residues stand in square brackets, D forms with d. Residues, ends and D or L forms follow the SMILES beside them. pGlu = O=C1CC[C@@H](C(=O)O)N1

experiment: inhibition of endothelial tube formation, primary screen, imaging, VEGF stimulated, CD31 staining, tube area, NPC library (AID 1117340); details: VEGF-stimulated ADSC/ECFC co-culture, at 10 µM, hits give high values

Structure (SMILES) | tube area decrease
OCCCc1ccccc1 | -11.1%
CC(C)C(=O)Nc1cccc(C2CN3CCSC3=N2)c1 (stereo not drawn) | -4.2%
CCNC(=O)[C@@H]1CCCN1C(=O)[C@H](CCCN=C(N)N)NC(=O)[C@H](CC(C)C)NC(=O)CNC(=O)[C@H](Cc1ccc(O)cc1)NC(=O)[C@H](CO)NC(=O)[C@H](Cc1c[nH]c2ccccc12)NC(=O)[C@H](Cc1cnc[nH]1)NC(=O)[C@@H]1CCC(=O)N1 ([pGlu]HWSYGLRP-NHEt) | -2.8%
CN1CC(O)c2cc(N=NC(N)=O)c(O)cc21 (stereo not drawn) | -33%
C[C@@H]1C[C@H]2[C@@H]3CCC4=CC(=O)C=C[C@]4(C)[C@@]3(F)[C@@H](O)C[C@]2(C)[C@@]1(O)C(=O)COC(=O)c1ccncc1 | -2.4%
c1ccc2[nH]ccc2c1 | 10.7%
O=C(O)COc1nn(Cc2ccccc2)c2ccccc12 | -13%
C[C@]12C=CC(=O)C=C1[C@@H](F)C[C@@H]1[C@@H]2[C@@H](O)C[C@@]2(C)[C@H]1CC[C@]2(O)C(=O)CO | 11.3%
O=S(=O)(O)CC(S)CS (stereo not drawn) | -1.9%
CCOC(=O)c1ccc(NC(=O)CN2CCCCC2)cc1 | 0.1%
CN1[C@@H]2CC[C@H]1CC(NC(=O)n1c(=O)[nH]c3ccccc31)C2 (stereo partly drawn) | -4.6%
Cc1cn([C@@H]2O[C@H](CO)[C@@H](O)[C@H]2F)c(=O)[nH]c1=O | -11.7%
Cc1ccc(O)c2ncccc12 | 5.7%
OCc1ccc(Cl)cc1Cl | 13.7%
CN(C)[C@@H]1C(=O)C(C(N)=O)=C(O)[C@@]2(O)C(=O)C3=C(O)c4c(O)cccc4C[C@H]3C[C@@H]12 | -5.9%
CCS(=O)(=O)c1ccc(OC)c(C(=O)OC)c1 | -10%
OC[C@H]1O[C@@H](n2cnc3c(=S)nc[nH]c32)[C@H](O)[C@@H]1O | 95.4% (active)
NS(=O)(=O)c1cc(-c2nn[nH]n2)c(NCc2cccs2)cc1Cl | -8.2%
Cc1cc(CCCOc2c(C)cc(-c3noc(C(F)(F)F)n3)cc2C)on1 | -0.1%
Cc1c(C)n(Cc2ccccc2)c2ccc(C(=O)OCCN(C)C)cc12 | 29.5%
O=C1NC(c2ccccc2)(c2ccccc2)C(=O)N1COP(=O)(O)O | -13%
CC(C)=CCC/C(C)=C/CC/C(C)=C/C(=O)OCC(=O)[C@@]1(O)CC[C@H]2[C@@H]3CCC4=CC(=O)C=C[C@]4(C)[C@H]3[C@@H](O)C[C@@]21C | 107% (active)
O=C1CC[C@H](C(=O)N2CCCCC2)N1 | 87.3% (active)
